Experiment in all cases: NCI-60 one-dose screen, 48 h (100 = growth as untreated, 0 = no growth, -100 = all killed)
One assay relates to HCT-15 colon. To be noted: 10 µM unless noted.
The subject of the next assay is HT29 colon. Conditions: 10 µM unless noted.
For another assay, the system named is SNB-19 CNS. Conditions: 10 µM unless noted.
For the next assay, the system named is U251 CNS. To be noted: 10 µM unless noted.
In another assay the test system is PC-3 prostate. To be noted: 10 µM unless noted.
Another assay deals with SK-MEL-5 melanoma. Conditions: 10 µM unless noted.
The test system of another assay is UACC-62 melanoma. Conditions: 10 µM unless noted.
Another assay has as its system LOX IMVI melanoma. To be noted: 10 µM unless noted.
The subject of a further assay is SK-MEL-28 melanoma. Conditions: 10 µM unless noted.
Another assay concerns SK-MEL-2 melanoma. Conditions: 10 µM unless noted.
The subject of another assay is EKVX NSCLC. Conditions: 10 µM unless noted.
The test system of the next assay is SN12C renal. To be noted: 10 µM unless noted.
Another assay deals with UO-31 renal. To be noted: 10 µM unless noted.
The test system of another assay is TK-10 renal. To be noted: 10 µM unless noted.
The test system of a further assay is ACHN renal. Conditions: 10 µM unless noted.
For a further assay, the system named is CAKI-1 renal. To be noted: 10 µM.
The subject of a further assay is A498 renal. Conditions: 10 µM unless noted.
In another assay the test system is CCRF-CEM leukemia. Conditions: 10 µM unless noted.
A further assay concerns MOLT-4 leukemia. Conditions: 10 µM unless noted.

The panel holds about 83,000 compounds, 20% with a hit somewhere; the sample as a whole holds those more often.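 Results are percent growth after 48 hours of single-concentration exposure. 100 means growth as in untreated cells, lower positive values show inhibition; negative values down to -100 show cell death.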 Values without a mark were called inactive. The source made the active and inactive calls. The calls were made as follows: active = growth percent below 10; inactive = the rest.

Regarding `N/C(=N\c1nc2c(Cl)cccc2s1)C(Cl)(Cl)Cl`, the growth with HCT-15 colon was 81.3%; in the assay on HT29 colon, 46.8%; with SNB-19 CNS, 72.7%; in the assay on U251 CNS it was 57.3%; in the assay with PC-3 prostate it was 65%; with SK-MEL-5 melanoma it was 96.1%. Moreover, the growth in the assay on UACC-62 melanoma was 75.4%; with LOX IMVI melanoma, 62.4%; with SK-MEL-28 melanoma, 83.3%; in the assay on SK-MEL-2 melanoma it was 105%; in the assay with EKVX NSCLC, 52.6%; with SN12C renal it was 91.9%. Moreover, the growth in the assay with UO-31 renal is 61%; in the assay on TK-10 renal it was 83.5%; in the assay on ACHN renal, 19.6%; in the assay with CAKI-1 renal it was 43.9%; in the assay with A498 renal, 29.9%; with CCRF-CEM leukemia, 97.3%. The growth in the assay on MOLT-4 leukemia is 92.1%.
On to `O=C(/C=C1\C=CN(CCCCF)c2ccccc21)n1ccc2ccccc21`, for which the growth is 102% in the assay with HCT-15 colon; 107% in the assay on HT29 colon; 105% with SNB-19 CNS; 105% with U251 CNS; 103% in the assay on PC-3 prostate; 98.8% in the assay on SK-MEL-5 melanoma. In addition, the growth in the assay with UACC-62 melanoma was 89.2%; with LOX IMVI melanoma it was 106%; in the assay with SK-MEL-28 melanoma, 108%; in the assay with SK-MEL-2 melanoma, 103%; with EKVX NSCLC it was 90.7%; in the assay on SN12C renal, 94.6%. In addition, the growth in the assay with UO-31 renal was 74.2%; in the assay on TK-10 renal, 117%; in the assay on ACHN renal, 97.6%; in the assay on CAKI-1 renal, 87.5%; in the assay with A498 renal, 135%; in the assay with CCRF-CEM leukemia it was 96.4%. Moreover, the growth in the assay on MOLT-4 leukemia was 105%.
Take `CCOC(=O)c1c(NC(=O)c2cccc(C(F)(F)F)c2)sc2c(CN3CCN(C)CC3)c(O)ccc12`: the growth with HCT-15 colon was -82.3% (active); in the assay on HT29 colon, -31.6% (active); with SNB-19 CNS, -53.9% (active); with U251 CNS, -79.1% (active); with PC-3 prostate it was -33.9% (active); in the assay on SK-MEL-5 melanoma, 52.7%. Moreover, the growth with UACC-62 melanoma is -67.5% (active); in the assay with LOX IMVI melanoma, -94.7% (active); in the assay on SK-MEL-28 melanoma, -60.5% (active); in the assay on SK-MEL-2 melanoma, 94.7%; with EKVX NSCLC, 70.4%; with SN12C renal it was -83.7% (active). In addition, the growth was -95% (active) in the assay on UO-31 renal; -52.7% (active) in the assay with TK-10 renal; -98.8% (active) in the assay on ACHN renal; -73.9% (active) in the assay on CAKI-1 renal; 77.5% with A498 renal; -23.8% (active) in the assay with CCRF-CEM leukemia. In the assay on MOLT-4 leukemia, the growth is -27.8% (active).
As to `O=C(CCCCCCN1CC(=O)N2[C@@H](c3cccc(Cl)c3)c3[nH]c4ccccc4c3C[C@H]2C1=O)NO`, the growth in the assay with HCT-15 colon is 85.7%; in the assay with HT29 colon it was 30.6%; with SNB-19 CNS, 61.2%; in the assay with U251 CNS, 44.9%; in the assay on PC-3 prostate, 42.6%; with SK-MEL-5 melanoma it was 33.6%. The growth in the assay with UACC-62 melanoma is 16%; with LOX IMVI melanoma it was -80.3% (active); in the assay on SK-MEL-28 melanoma, 40.2%; in the assay on SK-MEL-2 melanoma, 56%; in the assay on EKVX NSCLC it was 70.1%; in the assay on SN12C renal, 65.7%. For the same compound, the growth in the assay with UO-31 renal is 60.3%; with TK-10 renal, 57.1%; with ACHN renal it was 87.1%; in the assay with CAKI-1 renal, 47.7%; in the assay with A498 renal, 72.8%; with CCRF-CEM leukemia, 17.1%. In addition, the growth with MOLT-4 leukemia was 17.5%.
Take `C/C(=C(/C)C1CC1CCN(C(=O)c1ccccn1)S(=O)(=O)c1ccc(C)cc1)C1CCCCC1` (stereo not drawn): the growth in the assay on HCT-15 colon was 91.8%; in the assay with HT29 colon, 98.3%; with SNB-19 CNS, 98.4%; in the assay with U251 CNS it was 103%; in the assay with PC-3 prostate it was 93.4%; in the assay with SK-MEL-5 melanoma it was 78.6%. The growth is 63.6% in the assay on UACC-62 melanoma; 97.8% in the assay on LOX IMVI melanoma; 97.3% in the assay on SK-MEL-28 melanoma; 101% in the assay with SK-MEL-2 melanoma; 77.6% with EKVX NSCLC; 98.2% in the assay with SN12C renal. Also, the growth is 86.4% with UO-31 renal; 105% with TK-10 renal; 99.3% in the assay on ACHN renal; 78.9% with CAKI-1 renal; 94.6% in the assay on A498 renal; 92.5% in the assay with CCRF-CEM leukemia. For the same compound, the growth in the assay on MOLT-4 leukemia was 88.2%.
As to `NC(=O)N1N=C(c2cc3ccccc3oc2=O)CC1c1cn(-c2ccccc2)nc1-c1ccc(Cl)cc1` (stereo not drawn), the growth was 19.4% with HCT-15 colon; 35.9% in the assay on HT29 colon; 45% with SNB-19 CNS; 30.5% in the assay on U251 CNS; 25.9% in the assay with PC-3 prostate; 19.5% in the assay on SK-MEL-5 melanoma. Further, the growth in the assay on UACC-62 melanoma is 38.7%; in the assay with LOX IMVI melanoma, 20.3%; with SK-MEL-28 melanoma, 60.1%; with SK-MEL-2 melanoma, 71.8%; in the assay with EKVX NSCLC, 24.3%; in the assay on SN12C renal, 47.4%. Moreover, the growth in the assay on UO-31 renal is 17.8%; in the assay with TK-10 renal, 93.4%; in the assay with ACHN renal, 32.5%; in the assay with CAKI-1 renal it was 32.9%; in the assay with A498 renal, 54.5%; with CCRF-CEM leukemia, 7.27% (active). Moreover, the growth with MOLT-4 leukemia was 17.3%.
Turning to `O=C1[C@@H]2Cc3c([nH]c4ccccc34)[C@H](c3c(Cl)cccc3Cl)N2C(=O)CN1C1CCN(Cc2c(F)cccc2F)CC1`, the growth was 52.2% with HCT-15 colon; 63.9% in the assay on HT29 colon; 81.7% with SNB-19 CNS; 73.5% in the assay with U251 CNS; 69.9% with PC-3 prostate; 53.4% in the assay with SK-MEL-5 melanoma. The growth is 76.8% in the assay with UACC-62 melanoma; -47.1% (active) in the assay with LOX IMVI melanoma; 75% with SK-MEL-28 melanoma; 110% in the assay on SK-MEL-2 melanoma; 60.6% in the assay on EKVX NSCLC; 50.6% in the assay with SN12C renal. Besides, the growth was 74.9% in the assay on UO-31 renal; 106% with TK-10 renal; 81.6% in the assay with ACHN renal; 78.6% with CAKI-1 renal; 103% in the assay with A498 renal; 65.5% in the assay with CCRF-CEM leukemia. Besides, the growth with MOLT-4 leukemia was 58.8%.

Source of the values: PubChem BioAssay (NCI).
